Screening results: PubChem, National Center for Advancing Translational Sciences (NCATS)
MCF10A rerep: inducers of DNA re-replication in MCF 10A breast cells | MCF 10A DNA re-replication, Hoechst nuclear intensity, 48 h | Potency, µM (doses to about 46.1 µM), for the others: at the highest dose activity, positive = re-replication, hits mostly activators | 350,000 tested, 2.9% active | AID 624296; also: potency is read from the fitted curve at half-maximal effect; % of control where 0% means no effect; nearly all actives have a fitted effect of over 50% in size
Giardia killer: Giardia lamblia killing; Giardia lamblia trophozoite viability; activity change, % at 7.66 µM, hits read low; AID 540267; 340,000 tested, 0.15% active; in the data active = activity change below about -80%; inconclusive = between about -30% and that limit;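 also: parasites exposed to compound for two days anaerobically before the ATP read; % is scaled to controls: 0 for no effect and ±100 for the full control effect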
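ATP-content bioluminescence gauges trophozoite survival. Cells (100/well) receive compound and incubate anaerobically for 48 hrs at 37 deg C; detection reagent follows for 15-30 min at room temperature.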
ASM inhibitor: inhibitors of human secretory acid sphingomyelinase | Potency, µM (titrated, usually from 57.5 µM), without a hit: top-dose activity change, negative = inhibition, actives largely listed as inhibitors | P17405 | placental ASM, HMU-PC fluorogenic substrate, 60 min | 340,000 tested, 0.006% active; also: potency is read from the fitted curve at half-maximal effect
Target sequence (P17405 47-631 limits assumed): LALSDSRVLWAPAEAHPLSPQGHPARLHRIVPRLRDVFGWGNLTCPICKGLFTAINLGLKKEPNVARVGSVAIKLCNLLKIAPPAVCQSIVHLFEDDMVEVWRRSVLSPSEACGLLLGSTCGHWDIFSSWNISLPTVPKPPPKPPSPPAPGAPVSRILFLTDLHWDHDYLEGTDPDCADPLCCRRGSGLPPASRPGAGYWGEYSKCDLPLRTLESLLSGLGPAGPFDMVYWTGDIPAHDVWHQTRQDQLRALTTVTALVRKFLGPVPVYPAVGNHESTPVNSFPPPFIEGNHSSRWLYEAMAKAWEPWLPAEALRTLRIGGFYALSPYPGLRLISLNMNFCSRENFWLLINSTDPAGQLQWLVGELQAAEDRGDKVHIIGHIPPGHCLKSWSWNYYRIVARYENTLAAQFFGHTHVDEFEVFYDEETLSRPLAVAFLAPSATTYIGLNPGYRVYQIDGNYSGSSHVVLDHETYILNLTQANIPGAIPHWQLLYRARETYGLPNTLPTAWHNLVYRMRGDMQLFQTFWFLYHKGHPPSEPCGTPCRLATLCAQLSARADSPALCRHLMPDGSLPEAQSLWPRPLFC
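Human placenta-derived ASM enzyme was preincubated with compound for 10 minutes at room temperature, then given fluorogenic substrate HMU-PC0 (9 uM final) for 60 minutes at 37 °C; a pH 10 stop preceded fluorescence reading at Ex 386/Em 447 nm.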
KB-3-1 cytotox: kills parental KB-3-1 adenocarcinoma cells; KB-3-1 viability, CellTiter-Glo ATP luminescence, 72 h; Potency, µM (doses to about 46.1 µM), hits mostly cytotoxic; 400,000 tested, 1.4% active; also: potency is read from the fitted curve at half-maximal effect; % is scaled to controls: 0 for no effect and ±100 for the full control effect; nearly all actives have a fitted effect of over 60% in size
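Cytotoxicity measured as CellTiter-Glo luminescence after 72 h at 37 C. Compound titrations were pinned onto drug-naive KB-3-1 parental adenocarcinoma cells grown in DMEM with 10% FBS, and normalized data fitted to concentration-response curves.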
KB-V1 MDR tox: kills drug-selected multidrug resistant KB-V1 cells; KB-V1 MDR cells viability, CellTiter-Glo, 72 h; Potency, µM (top dose mostly 46.1 µM), actives largely listed as cytotoxic; 400,000 tested, 3.4% active; AID 1347076; also: potency is read from the fitted curve at half-maximal effect; % is scaled to controls: 0 for no effect and ±100 for the full control effect; nearly all actives have a fitted effect of over 60% in size
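KB-V1 MDR subline cells in DMEM (phenol-red free, 10% FBS) exposed to compounds in qHTS concentration series for 72 h at 37 degrees C. Viability read by CellTiter-Glo luminescence; concentration-effect curves fitted after normalization and correction.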
SW480 rereplic: DNA re-replication induction in SW480 cells; Potency, µM (titrated, usually from 46.1 µM), inactives show top-dose re-replication activation, hits mostly activators; 340,000 tested, 1.8% active; SW480 DNA re-replication, Hoechst DNA content imaging, 48 h; AID 624297; also: potency is read from the fitted curve at half-maximal effect; % of control where 0% means no effect; nearly all actives have a fitted effect of over 55% in size
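DNA re-replication was detected as more nuclei of elevated Hoechst intensity after 48 hr exposure to compound (23 nL pinned per well of 250 cells).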
An asterisk follows results filed as active; i = inactive; ? = inconclusive; · = no result shown. Compounds with a hit are over-represented: about 6.9% of the library has one in this group of screens. Unless noted, calls follow the shape of the dose curve; as a rule, active = well fitted curve in the direction sought with a large enough effect; inconclusive = small, poorly fitted or top-dose-only effect, or another doubt; inactive = no such curve, though single readings can be large; an effect the other way counts as inactive or inconclusive.

SMILES | MCF10A rerep | Giardia killer | ASM inhibitor | KB-3-1 cytotox | KB-V1 MDR tox | SW480 rereplic
CN=C(NC(=O)Nc1c(C)cccc1C)NC(=O)Nc1c(C)cccc1C | -3% | 11 | 1% | i | i | -7%
CCOc1ccc2nc(SCC(=O)Nc3ccc4c(c3)OCO4)sc2c1 | 3% | 6 | 0% | i | 16µM* | 25%
Cc1cc(O)c(C(C)C)cc1C1(c2cc(C(C)C)c(O)cc2C)OC(=O)c2ccccc21 | 9.2µM* | 16 | -13% | ? | ? | ?
COc1cc(O)c(NC(C)=O)c2nonc12 | -3% | -2 | -2% | i | i | -9%
Cc1ccc(-n2ncc(C(=O)NCCN3CCC(Cc4ccccc4)CC3)c2C2CCN(C(=O)OC(C)(C)C)CC2)cc1 | · | · | · | ? | i | ·
O=C(CSc1ncc(C(F)(F)F)cc1Cl)N1CCN(S(=O)(=O)c2ccc3ccccc3c2)CC1 | 18% | 3 | -2% | i | 5.8µM* | 6%
Cc1cccc2c(C(=O)N3CCN(c4ccccn4)CC3)cc(-c3cccc(Br)c3)nc12 | -6% | -6 | ? | ? | ? | 16µM*
Nc1ncc(-c2nnnn2-c2ccc(Cl)cc2)c(-c2ccc(Cl)cc2)n1 | ? | -14 | 0% | 5.2µM* | 6.5µM* | 2.9µM*
CSc1nnc(NC(=O)c2nc(S(=O)(=O)Cc3ccccc3F)ncc2Cl)s1 | ? | -8 | -6% | ? | ? | ?
C[N+]1(CC(=O)c2ccc(Cl)c(Cl)c2)CCOCC1 | · | · | · | i | i | ·
Cc1cc(N=Cc2c(O)ccc3ccccc23)no1 | 12% | -6 | 1% | i | ? | -4%
O=C(NCC(c1ccc2c(c1)OCO2)N1CCOCC1)C(=O)Nc1ccccc1 (configuration not stated) | · | · | · | i | i | ·
Cc1cccc(C(=O)NCC(=O)OCC(=O)c2ccc3ccccc3c2)c1 | · | -1 | · | i | i | ·
COc1cc(C(=O)/C=C/c2cccnc2)ccc1O | 5.8µM* | -14 | -4% | ? | ? | 16µM*
O=C(NC1CCCCC1)N1CCc2ccccc2C1 | -2% | 22 | 0% | i | i | -1%
COc1ccccc1NC(=O)Cn1c(=O)n(Cc2ccccc2)c(=O)c2sc3ccccc3c21 | · | · | · | i | i | ·
Clc1ccc(C2=Nn3c(nnc3-c3n[nH]c4c3CCC4)SC2)cc1Cl | ? | -1 | ? | ? | 4.6µM* | ?
O=S(=O)(c1ccc(OC(F)(F)F)cc1)N1CCN(c2nc(-c3ccccc3)nc3ccccc23)CC1 | · | -22 | · | i | i | ·
Cc1c(NC(=O)c2cc3ccccc3o2)cccc1-c1nc2ccccc2o1 | · | · | · | i | i | ·
CCOC(=O)c1ccc(NC(=O)c2cccc(S(=O)(=O)N3CCOCC3)c2)cc1 | 0% | 1 | -7% | i | 23µM* | -3%
COc1ccc(-c2ccnc3c2c(=O)n(C)c(=O)n3C)cc1OC | · | · | · | i | i | ·
O=C(CCCN1C(=O)/C(=C/c2ccccc2OC(F)F)SC1=S)Nc1cccnc1 | 23µM* | 4 | -14% | ? | ? | ?
O=C(NCCc1ccccc1)C1CC(=O)N(c2ccc3c(c2)OCCO3)C1 (configuration not stated) | -3% | -1 | 2% | i | i | -4%
CCCCN(C(=O)/C=C/c1ccc(OC)cc1)C1CCS(=O)(=O)C1 (configuration not stated) | -2% | 6 | -2% | i | ? | 2%
COc1cc2c(cc1OC)C(c1ccc(-c3ccccc3Cl)o1)=NCC2 | ? | 5 | 15% | i | i | ?
SMILES | MCF10A rerep | Giardia killer | ASM inhibitor | KB-3-1 cytotox | KB-V1 MDR tox | SW480 rereplic
C[C@H](CO)N1C[C@H](C)[C@@H](CN(C)S(=O)(=O)c2ccc(F)cc2)Oc2ccc(NC(=O)NC3CCCCC3)cc2C1=O | -6% | 4 | -3% | i | i | ?
O=C(CCSc1ccccc1)Nc1nc2c(s1)CCCC2 | ? | 4 | 0% | i | 26µM* | 1%
Cc1ccc(-c2cnc(C3CC3)o2)cc1S(=O)(=O)Nc1ccccc1 | ? | -13 | -3% | 7.3µM* | ? | -5%
Oc1ccc(/C=N/N=C(c2ccccc2)c2ccccc2)c(O)c1O | 21µM* | 13 | -19% | ? | i | -2%
COc1ccc(-c2nc3ccc(NC(C)=O)cc3c(=O)n2Cc2cccc(Cl)c2)cc1COc1ccc(NC(C)=O)cc1 | · | -4 | · | · | · | ·
CCOC(=O)C(=CNc1cc(C)ccc1C)C(=O)OCC | 9% | -3 | -7% | i | 13µM* | -3%
Cc1ccc(NC(=O)C2CCCN2S(=O)(=O)c2cccc3nsnc23)c(Br)c1 (configuration not stated) | · | · | · | i | ? | ·
O=C(CSc1ccc2c(c1)OCCO2)N1CCN(c2ccccc2O)CC1 | 9% | 6 | 0% | ? | ? | -1%
COc1cc2[nH]c(=O)n(CCCC(=O)NCc3ccccc3Cl)c(=O)c2cc1OC | · | · | · | i | ? | ·
COc1ccc(NS(=O)(=O)c2ccc(NC(=O)c3ccc(N(C)S(C)(=O)=O)cc3)cc2)c(OC)c1 | 15% | -22 | 0% | 4.6µM* | i | -84%
Cc1cccc(NC(=O)CCn2cnnn2)c1C | · | · | · | i | i | ·
CCN(CC)c1ccc(NC(=O)COc2ccccc2C)cc1S(=O)(=O)Nc1ccccc1OC | -3% | -13 | -4% | i | ? | 3%
CCN(CC)c1ccc2ccc(=O)oc2c1 | ? | -15 | i | i | i | 18µM*
CCc1ccc(C(=O)Nc2nc3ccccc3[nH]2)cc1 | 5% | -94* | 5% | ? | i | ?
O=C1Nc2ccccc2N(C(=O)c2ccc3ccccc3c2)C1c1nc2ccccc2[nH]1 (configuration not stated) | · | · | · | ? | 16µM* | ·
O=C(NCC1CCCN1S(=O)(=O)c1cccs1)c1cccc(Cl)c1 (configuration not stated) | 8% | 26 | -1% | i | ? | 2.9µM*
COc1ccc(CCNC(=O)CCc2c(C)nc3cc(-c4ccc(Cl)cc4)nn3c2C)c(OC)c1 | · | · | · | i | i | ·
O=C(c1ccccc1)c1nn(-c2ccccc2)c(=O)cc1C(F)(F)F | ? | 1 | -1% | ? | ? | ?
